For 39 compounds, Potency results are on record in PubChem BioAssay (Tox21).

Results filed as inconclusive are left out. A call without a number means that no potency is given here. The source holds several records for some structures; these can differ, active in one and inactive in another. Active and inactive are the calls of the source. Unless noted, the call rests on the fitted dose curve; in most records, active means well fitted curve in the direction sought with a large enough effect in the repeat runs; inconclusive means weak or mixed curves; inactive means no such curve, though single readings can be large; an effect the other way counts as inactive or inconclusive.

Chain of Estrogen receptor beta (Homo sapiens) (Q92731 whole entry, looked up): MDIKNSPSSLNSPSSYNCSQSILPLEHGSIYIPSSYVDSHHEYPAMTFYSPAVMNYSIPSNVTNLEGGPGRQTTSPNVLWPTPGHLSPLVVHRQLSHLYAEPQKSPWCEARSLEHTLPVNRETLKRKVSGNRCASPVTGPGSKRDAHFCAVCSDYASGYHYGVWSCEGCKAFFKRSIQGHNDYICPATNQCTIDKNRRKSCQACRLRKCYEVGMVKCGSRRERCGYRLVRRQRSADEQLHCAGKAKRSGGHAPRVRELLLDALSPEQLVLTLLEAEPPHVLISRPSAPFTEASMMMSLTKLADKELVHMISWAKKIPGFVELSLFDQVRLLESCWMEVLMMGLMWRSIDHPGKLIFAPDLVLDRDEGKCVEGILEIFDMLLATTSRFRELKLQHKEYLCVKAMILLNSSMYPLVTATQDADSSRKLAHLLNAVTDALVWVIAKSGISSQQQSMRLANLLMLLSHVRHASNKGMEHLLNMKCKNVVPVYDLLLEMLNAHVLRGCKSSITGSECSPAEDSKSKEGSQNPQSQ

The first experiment has as its target Estrogen receptor beta (Homo sapiens) (UniProt Q92731). Kind of experiment: qHTS assay to identify small molecule antagonists of the estrogen receptor beta (ER-beta) signaling pathway (AID 1259378; active means well fitted inhibition curve with a large enough effect in the signal ratio in the repeat runs, not every such curve was filed as active; the % refers to the signal ratio). The following applies: ER-beta-UAS-bla HEK293T, beta-lactamase FRET ratio, 16 h; series mostly up to 92.4 µM. The essentials: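 ER-beta-UAS-bla HEK293T (GripTite) cells in 2% charcoal-stripped FBS medium were preincubated 6 hr at 37C, dosed with compound, then stimulated with 1 nM E2 (final) for 16 hr; beta-lactamase reporter read by B/G FRET fluorescence after 2 hr substrate loading.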
Take `Cc1cccnc1`: the Potency entry is “inactive”.

On to `c1ccc2scnc2c1`, for which the Potency result is “inactive”.

For the compound `CCCCCCCCCC`, the Potency entry was “inactive”.

Turning to `CC1=C(C)S(=O)(=O)CCS1(=O)=O`, the Potency result is “inactive”.

On to `O=c1[nH]nnc2ccccc12`, for which the Potency result is “inactive”.

For the compound `O=S1(=O)CC=CC1`, the Potency result was “inactive”.

For the compound `CC1CCC(C(C)C)C(O)C1` (stereo not drawn), the Potency entry is “inactive”.

Turning to `CCN(CC)c1ccc(C(=O)c2ccccc2C(=O)O)c(O)c1`, the Potency result is “inactive”.

Consider `Cc1cccc(O)c1`, for which the Potency entry is “inactive”.

`CC(C)(N)CO`: the Potency result is “inactive”.

For `Nc1ccccc1[N+](=O)[O-]`, the Potency entry is “inactive”.

Regarding `O=C(Oc1ccccc1)c1ccccc1`, the Potency entry is “inactive”.

Regarding `CCCCC(CC)COC(=O)CCCCC(=O)OCC(CC)CCCC` (stereo not drawn), the Potency result is “inactive”.

With `C=C(C)C(=O)O[C@H]1C[C@@H]2CC[C@@]1(C)C2(C)C`, the Potency entry is “inactive”.

For the compound `O=C(CC(C(=O)OC1CCCCC1)S(=O)(=O)O)OC1CCCCC1` (stereo not drawn), the Potency entry was “inactive”.

As for `CCCCCCOCCO`, the Potency entry is “inactive”.

Take `CCCCCC/C(C=O)=C\c1ccccc1`: the Potency entry was “inactive”.

Test system in another experiment: not listed separately
Kind of experiment: qHTS assay to identify small molecule agonists of the androgen receptor (AR) signaling pathway in the presence of an antagonist - cell viability counter screen (AID 1259379).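 Further: MDA-kb2 human breast cancer cells carrying an MMTV luciferase reporter; nearly all actives have a fitted effect of over 25% in size.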 As to conditions: MDA-kb2 viability, CellTiter-Fluor, 16 h; series mostly up to 92.4 µM. The procedure, abridged: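 Fluorescence from CellTiter-Fluor, added after 15 hr and read 1 hr later, gave cell viability. Cells were MDA-kb2 exposed to compounds (15 concentrations) in the presence of 3.0uM nilutamide at 37C, 0% CO2.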
In general terms: Quantitative high-throughput screening tests each substance at several concentrations.
In the case of `Cc1cccnc1`, the Potency entry was “inactive”.

For the compound `CCCCCCCCCCCCc1ccccc1`, the Potency result is “inactive”.

On to `CN(C)CCCN`, for which the Potency entry was “inactive”.

As for `c1ccc2scnc2c1`, the Potency result was “inactive”.

As for `OCC(CO)(CBr)CBr`, the Potency entry was “inactive”.

Consider `CCCCCCCCCC`, for which the Potency entry was “inactive”.

`CC1=C(C)S(=O)(=O)CCS1(=O)=O`: the Potency entry was “inactive”.

Consider `O=c1[nH]nnc2ccccc12`, for which the Potency result is “inactive”.

Regarding `COS(C)(=O)=O`, the Potency entry was “inactive”.

Regarding `O=S1(=O)CC=CC1`, the Potency entry was “inactive”.

Consider `CC1CCC(C(C)C)C(O)C1` (stereo not drawn), for which the Potency entry was “inactive”.

With `CCC(O)OC(O)CC` (stereo not drawn), the Potency entry is “inactive”.

For `CCN(CC)c1ccc(C(=O)c2ccccc2C(=O)O)c(O)c1`, the Potency entry is “inactive”.

In the case of `Cc1cccc(O)c1`, the Potency result was “inactive”.

In the case of `O=S(=O)(O)c1ccc2ccccc2c1`, the Potency result is “inactive”.

Take `CCCCCCCCCCCCOCCO`: the Potency entry is “inactive”.

Take `Fc1ccc(Br)cc1`: the Potency entry is “inactive”.

For the compound `O=C(O)c1cc(C(=O)O)cc(S(=O)(=O)O)c1`, the Potency entry was “inactive”.

`O=C(O)c1ccc(C(=O)O)cc1`: the Potency result is “inactive”.

With `c1ccc2c(c1)ccc1ccccc12`, the Potency entry is “inactive”.

As for `CCCCCOC(C)=O`, the Potency entry was “inactive”.

On to `CCCC(C)=O`, for which the Potency entry was “inactive”.

Regarding `Oc1cccc2ccccc12`, the Potency result was “inactive”.

In the case of `C=C(C)C(=O)OCCOCCOCCOC(=O)C(=C)C`, the Potency result was “inactive”.

In the case of `CCCCC(CC)COC(=O)CS` (stereo not drawn), the Potency entry was “inactive”.

In the case of `CN(C)CCC(c1ccc(Cl)cc1)c1ccccn1` (stereo not drawn), the Potency entry was “inactive”.

Turning to `CC(C)(N)CO`, the Potency entry is “inactive”.

On to `Nc1ccccc1[N+](=O)[O-]`, for which the Potency entry was “inactive”.

Take `CCc1cccc(C)c1N`: the Potency entry was “inactive”.

With `O=C(Oc1ccccc1)c1ccccc1`, the Potency result was “inactive”.

On to `CCCCC(CC)COC(=O)CCCCC(=O)OCC(CC)CCCC` (stereo not drawn), for which the Potency entry was “inactive”.

In the case of `C=C(C)C(=O)O[C@H]1C[C@@H]2CC[C@@]1(C)C2(C)C`, the Potency result was “inactive”.

On to `O=C(O)CCCCCCCCCCC(=O)O`, for which the Potency entry is “inactive”.

For the compound `Cc1cc(C)c(C)cc1C`, the Potency entry was “inactive”.

Consider `O=C(CC(C(=O)OC1CCCCC1)S(=O)(=O)O)OC1CCCCC1` (stereo not drawn), for which the Potency entry was “inactive”.

On to `CCCCCCOCCO`, for which the Potency entry is “inactive”.

Turning to `Cc1occc(=O)c1O`, the Potency entry is “inactive”.

For the compound `CC(=O)c1ccccc1`, the Potency entry is “inactive”.

`CCCCCC/C(C=O)=C\c1ccccc1`: the Potency result is “inactive”.

Test system in another experiment: not listed separately
Kind of experiment: qHTS assay to identify small molecule agonists of the estrogen receptor beta (ER-beta) signaling pathway - cell viability counter screen (AID 1259380). Further: nearly all actives have a fitted effect of over 30% in size. Further: potency means the concentration at half of the fitted maximal effect. As to conditions: ER-beta-bla HEK293T viability, CellTiter-Glo luminescence, 16 h; series mostly up to 92.4 µM. The essentials:
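Same-well viability counter screen. Cells: ER-beta-UAS-bla HEK293T, plated 6 hr before compound, in 2% charcoal-stripped FBS. Compound exposure 16 hr, 37C; viability by CellTiter-Glo luminescence after 30 min at room temperature.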
Consider `CCCCCCCCCCCCc1ccccc1`, for which the Potency entry is “inactive”.

`c1ccc2scnc2c1`: the Potency entry was “inactive”.

In the case of `OCC(CO)(CBr)CBr`, the Potency entry is “inactive”.

As for `CCCCCCCCCC`, the Potency result is “inactive”.

`O=S1(=O)CC=CC1`: the Potency result was “inactive”.

As for `Cc1cccc(O)c1`, the Potency entry is “inactive”.

With `O=S(=O)(O)c1ccc2ccccc2c1`, the Potency entry is “inactive”.

Take `CCCCCCCCCCCCOCCO`: the Potency result was “inactive”.

For the compound `Fc1ccc(Br)cc1`, the Potency entry is “inactive”.

Turning to `O=C(O)c1cc(C(=O)O)cc(S(=O)(=O)O)c1`, the Potency result is “inactive”.

Regarding `O=C(O)c1ccc(C(=O)O)cc1`, the Potency entry was “inactive”.

Regarding `CCCCCOC(C)=O`, the Potency entry is “inactive”.

`CCCC(C)=O`: the Potency result was “inactive”.

`CCCCC(CC)COC(=O)CS` (stereo not drawn): the Potency entry is “inactive”.

For `CN(C)CCC(c1ccc(Cl)cc1)c1ccccn1` (stereo not drawn), the Potency is 48.7 µM (active).

As to `CC(C)(N)CO`, the Potency entry was “inactive”.

As to `Nc1ccccc1[N+](=O)[O-]`, the Potency entry is “inactive”.

With `CCCCC(CC)COC(=O)CCCCC(=O)OCC(CC)CCCC` (stereo not drawn), the Potency entry is “inactive”.

As for `O=C(O)CCCCCCCCCCC(=O)O`, the Potency result was “inactive”.

As for `Cc1cc(C)c(C)cc1C`, the Potency entry was “inactive”.

As for `O=C(CC(C(=O)OC1CCCCC1)S(=O)(=O)O)OC1CCCCC1` (stereo not drawn), the Potency entry was “inactive”.

Take `CCCCCCOCCO`: the Potency result was “inactive”.

Take `Cc1occc(=O)c1O`: the Potency result is “inactive”.

Consider `CC(=O)c1ccccc1`, for which the Potency entry is “inactive”.

The next experiment deals with Androgen receptor (Homo sapiens) (UniProt P10275). Kind of experiment: qHTS assay to identify small molecule agonists of the androgen receptor (AR) signaling pathway in the presence of an antagonist (AID 1259381; calls by dose curve; further: nearly all actives have a fitted effect of over 15% in size). As to conditions: MDA-kb2 MMTV-luciferase, AR agonist + nilutamide, 16 h; series mostly up to 92.4 µM. The procedure, abridged: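 Cells are MDA-kb2 (human breast carcinoma, MMTV-luc, AR/GR responsive). Nilutamide is present at 3.0uM final throughout; compounds are added at 15 concentrations and incubated 16hr at 37C before ONE-Glo luminescence detection.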
Chain of Androgen receptor (Homo sapiens) (P10275 whole entry, looked up): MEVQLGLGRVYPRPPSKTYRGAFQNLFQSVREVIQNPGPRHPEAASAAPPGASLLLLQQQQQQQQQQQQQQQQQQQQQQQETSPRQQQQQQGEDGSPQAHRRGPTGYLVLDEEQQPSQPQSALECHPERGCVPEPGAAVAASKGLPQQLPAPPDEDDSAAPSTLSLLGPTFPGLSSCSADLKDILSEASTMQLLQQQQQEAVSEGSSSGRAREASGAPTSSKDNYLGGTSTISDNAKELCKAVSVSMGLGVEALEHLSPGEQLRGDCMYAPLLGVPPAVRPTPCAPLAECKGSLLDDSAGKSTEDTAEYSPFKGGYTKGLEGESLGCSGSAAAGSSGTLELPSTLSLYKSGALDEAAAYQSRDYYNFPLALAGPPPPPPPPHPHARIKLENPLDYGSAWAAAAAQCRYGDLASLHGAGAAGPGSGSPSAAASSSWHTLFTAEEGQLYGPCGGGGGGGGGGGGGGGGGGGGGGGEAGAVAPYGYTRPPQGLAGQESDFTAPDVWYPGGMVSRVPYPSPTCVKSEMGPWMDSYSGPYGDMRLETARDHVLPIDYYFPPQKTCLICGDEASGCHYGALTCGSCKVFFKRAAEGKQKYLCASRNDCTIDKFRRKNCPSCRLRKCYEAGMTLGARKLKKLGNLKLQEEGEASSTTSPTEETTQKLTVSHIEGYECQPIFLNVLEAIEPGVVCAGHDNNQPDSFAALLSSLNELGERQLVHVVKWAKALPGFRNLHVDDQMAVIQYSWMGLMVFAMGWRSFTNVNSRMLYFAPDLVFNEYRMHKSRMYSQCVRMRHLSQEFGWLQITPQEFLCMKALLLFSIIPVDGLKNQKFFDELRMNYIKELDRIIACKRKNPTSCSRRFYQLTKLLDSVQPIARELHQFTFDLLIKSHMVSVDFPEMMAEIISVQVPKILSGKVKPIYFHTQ
In the case of `CC1=C(C)S(=O)(=O)CCS1(=O)=O`, the Potency entry is “inactive”.

Regarding `CC1CCC(C(C)C)C(O)C1` (stereo not drawn), the Potency result is “inactive”.

As to `CCCCCCCCCCCCOCCO`, the Potency entry was “inactive”.

In the case of `c1ccc2c(c1)ccc1ccccc12`, the Potency result was “inactive”.

For the compound `CCc1cccc(C)c1N`, the Potency result is “inactive”.

Test system in a further experiment: not listed separately
Kind of experiment: qHTS assay to identify small molecule antagonists of the estrogen receptor beta (ER-beta) signaling pathway - cell viability counter screen (AID 1259382). Further: nearly all actives have a fitted effect of over 55% in size. Further: potency means the concentration at half of the fitted maximal effect. As to conditions: ER-beta-UAS-bla HEK293T viability, CellTiter-Glo luminescence, 16 h; series mostly up to 92.4 µM. The essentials:
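Following a 6 hr plating period, HEK293T cells carrying a UAS-driven beta-lactamase reporter under ER-beta control received compounds and 1nM E2 (final). After 16 hr at 37C and 2 hr substrate loading, CellTiter-Glo luminescence indicated viability.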
For `Cc1cccnc1`, the Potency result was “inactive”.

Consider `CCCCCCCCCCCCc1ccccc1`, for which the Potency entry is “inactive”.

As to `CN(C)CCCN`, the Potency entry is “inactive”.

For the compound `c1ccc2scnc2c1`, the Potency result is “inactive”.

Consider `OCC(CO)(CBr)CBr`, for which the Potency result was “inactive”.

In the case of `CCCCCCCCCC`, the Potency result was “inactive”.

With `CC1=C(C)S(=O)(=O)CCS1(=O)=O`, the Potency result is “inactive”.

With `O=c1[nH]nnc2ccccc12`, the Potency entry was “inactive”.

In the case of `COS(C)(=O)=O`, the Potency result is “inactive”.

As for `O=S1(=O)CC=CC1`, the Potency entry was “inactive”.

For the compound `CC1CCC(C(C)C)C(O)C1` (stereo not drawn), the Potency result was “inactive”.

On to `CCC(O)OC(O)CC` (stereo not drawn), for which the Potency result is “inactive”.

With `CCN(CC)c1ccc(C(=O)c2ccccc2C(=O)O)c(O)c1`, the Potency entry was “inactive”.

For the compound `Cc1cccc(O)c1`, the Potency result is “inactive”.

`O=S(=O)(O)c1ccc2ccccc2c1`: the Potency result was “inactive”.

As for `CCCCCCCCCCCCOCCO`, the Potency result is “inactive”.

Take `Fc1ccc(Br)cc1`: the Potency entry is “inactive”.

As for `O=C(O)c1cc(C(=O)O)cc(S(=O)(=O)O)c1`, the Potency entry is “inactive”.

Turning to `O=C(O)c1ccc(C(=O)O)cc1`, the Potency entry is “inactive”.

As to `c1ccc2c(c1)ccc1ccccc12`, the Potency entry is “inactive”.

Consider `CCCCCOC(C)=O`, for which the Potency entry is “inactive”.

On to `CCCC(C)=O`, for which the Potency result was “inactive”.

Consider `Oc1cccc2ccccc12`, for which the Potency entry is “inactive”.

On to `C=C(C)C(=O)OCCOCCOCCOC(=O)C(=C)C`, for which the Potency result is “inactive”.

In the case of `CCCCC(CC)COC(=O)CS` (stereo not drawn), the Potency entry was “inactive”.

Regarding `CC(C)(N)CO`, the Potency result was “inactive”.

Consider `Nc1ccccc1[N+](=O)[O-]`, for which the Potency entry was “inactive”.

As for `CCc1cccc(C)c1N`, the Potency result is “inactive”.

Consider `O=C(Oc1ccccc1)c1ccccc1`, for which the Potency entry was “inactive”.

As to `CCCCC(CC)COC(=O)CCCCC(=O)OCC(CC)CCCC` (stereo not drawn), the Potency entry is “inactive”.

As for `C=C(C)C(=O)O[C@H]1C[C@@H]2CC[C@@]1(C)C2(C)C`, the Potency was 7.65 µM (active) and inactive.

In the case of `O=C(O)CCCCCCCCCCC(=O)O`, the Potency entry is “inactive”.

In the case of `Cc1cc(C)c(C)cc1C`, the Potency entry was “inactive”.

`O=C(CC(C(=O)OC1CCCCC1)S(=O)(=O)O)OC1CCCCC1` (stereo not drawn): the Potency result is “inactive”.

For the compound `CCCCCCOCCO`, the Potency result is “inactive”.

Regarding `Cc1occc(=O)c1O`, the Potency result was “inactive”.

With `CC(=O)c1ccccc1`, the Potency result was “inactive”.

Regarding `CCCCCC/C(C=O)=C\c1ccccc1`, the Potency entry is “inactive”.
